According to PubChem BioAssay (Tox21):
Records with an inconclusive call do not appear. A call without a number means that no potency is given here. Values without a mark were called inactive. The source made the active and inactive calls. Unless noted, calls follow the shape of the dose curve; as a rule, active = well fitted curve in the direction sought with a large enough effect in the repeat runs; inconclusive = weak or mixed curves; inactive = no such curve, though single readings can be large; an effect the other way counts as inactive or inconclusive.

Tests used:
[1] = qHTS assay to identify small molecule antagonists of the thyroid receptor (TR) signaling pathway - cell viability counter screen (AID 743064); also: nearly all actives have a fitted effect of over 50% in size; also: potency is read from the fitted curve at half-maximal effect
Summary of the method: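 Same-well viability check: GH3.TRE-Luc cells stimulated with 1 nM T3 alongside test compound for 23.5 h, followed by CellTiter-Fluor fluorescence.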

[2] = qHTS assay to identify small molecule antagonists of the thyroid receptor (TR) signaling pathway (AID 743065); also: nearly all actives have a fitted effect of over 55% in size; also: potency is read from the fitted curve at half-maximal effect
Summary of the method: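 GH3.TRE-Luc rat pituitary cells carrying two TR response elements driving luciferase were plated for 4 h, given compound plus 1 nM T3 (final), and incubated 23.5 h at 37 C. ONE-Glo luminescence measured reporter inhibition; CellTiter-Fluor fluorescence tracked cytotoxicity.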

[3] = system: thyroid hormone receptor (rat, GH3 cells); experiment: qHTS assay to identify small molecule agonists of the thyroid receptor (TR) signaling pathway (AID 743066; calls by dose curve)
[4] = biological target: Estrogen receptor (Homo sapiens) (UniProt P03372); experiment: qHTS assay to identify small molecule agonists of the estrogen receptor alpha (ER-alpha) signaling pathway (AID 743075; calls by dose curve;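 also: HEK293 GripTite cells with ER-alpha and UAS-driven beta-lactamase reporter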)
Estrogen receptor (Homo sapiens), sequence (P03372 whole entry, looked up): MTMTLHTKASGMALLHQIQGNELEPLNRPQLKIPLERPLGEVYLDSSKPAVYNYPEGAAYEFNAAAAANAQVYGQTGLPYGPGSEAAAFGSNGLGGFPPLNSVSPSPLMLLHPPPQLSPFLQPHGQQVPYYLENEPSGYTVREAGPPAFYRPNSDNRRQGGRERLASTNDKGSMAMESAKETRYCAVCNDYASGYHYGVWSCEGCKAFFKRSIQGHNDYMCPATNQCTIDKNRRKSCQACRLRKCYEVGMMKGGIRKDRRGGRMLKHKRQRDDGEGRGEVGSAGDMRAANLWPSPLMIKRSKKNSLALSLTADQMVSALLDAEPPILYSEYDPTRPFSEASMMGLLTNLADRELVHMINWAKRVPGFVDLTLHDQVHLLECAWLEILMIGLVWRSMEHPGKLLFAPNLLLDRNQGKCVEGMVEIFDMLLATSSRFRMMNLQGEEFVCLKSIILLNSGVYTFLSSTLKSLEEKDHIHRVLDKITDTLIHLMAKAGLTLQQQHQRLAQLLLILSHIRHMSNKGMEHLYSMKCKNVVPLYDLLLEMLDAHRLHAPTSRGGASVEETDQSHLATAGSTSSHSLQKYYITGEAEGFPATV

[5] = qHTS assay to identify small molecule antagonists of the estrogen receptor alpha (ER-alpha) signaling pathway using the BG1 cell line (AID 743080; calls by dose curve;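 also: BG1 cells stimulated with 17beta-estradiol alongside compound; nearly all actives have a fitted effect of over 25% in size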)
Summary of the method: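 Luciferase inhibition measured with ONE-Glo after 30 min at RT in BG1Luc4E2 cells given test compounds and 17beta-estradiol for 21.5 h at 37 C; CellTiter-Fluor viability read in the same wells beforehand.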

[6] = qHTS assay to identify small molecule antagonists of the estrogen receptor alpha (ER-alpha) signaling pathway using the BG1 cell line - cell viability counter screen (AID 743081);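 also: compound given together with 17beta-estradiol as the ER stimulus; nearly all actives have a fitted effect of over 45% in size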; also: potency is read from the fitted curve at half-maximal effect
Aromatase (Homo sapiens) = Aromatase (Homo sapiens) (UniProt P11511); experiment: qHTS assay to identify aromatase inhibitors (AID 743083); also: nearly all actives have a fitted effect of over 55% in size; also: potency is read from the fitted curve at half-maximal effect
Aromatase (Homo sapiens), sequence (P11511 whole entry, looked up): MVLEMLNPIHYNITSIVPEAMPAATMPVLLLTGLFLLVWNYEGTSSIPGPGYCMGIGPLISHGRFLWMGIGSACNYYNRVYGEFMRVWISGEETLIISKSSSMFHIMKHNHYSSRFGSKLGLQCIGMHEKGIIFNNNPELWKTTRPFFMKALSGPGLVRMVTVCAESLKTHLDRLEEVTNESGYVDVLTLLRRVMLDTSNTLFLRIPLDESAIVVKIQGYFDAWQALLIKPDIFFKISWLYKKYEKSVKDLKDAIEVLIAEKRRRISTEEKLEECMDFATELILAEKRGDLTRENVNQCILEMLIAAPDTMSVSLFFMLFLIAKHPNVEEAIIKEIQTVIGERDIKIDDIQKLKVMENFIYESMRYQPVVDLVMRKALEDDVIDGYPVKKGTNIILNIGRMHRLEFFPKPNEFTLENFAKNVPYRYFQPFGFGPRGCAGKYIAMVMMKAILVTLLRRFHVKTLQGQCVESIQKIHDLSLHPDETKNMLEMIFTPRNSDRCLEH

[7] = qHTS assay to identify aromatase inhibitors - cell viability counter screen (AID 743084);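 also: cells stimulated with testosterone during compound exposure; nearly all actives have a fitted effect of over 55% in size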; also: potency is read from the fitted curve at half-maximal effect
[8] = biological target: Aryl hydrocarbon receptor (Homo sapiens) (UniProt P35869); experiment: qHTS assay to identify small molecule that activate the aryl hydrocarbon receptor (AhR) signaling pathway (AID 743085); also: nearly all actives have a fitted effect of over 15% in size; also: potency is read from the fitted curve at half-maximal effect;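 as to activation: HG2L7.5c1 human HepG2 liver cells with stably integrated DRE-driven firefly reporter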
Aryl hydrocarbon receptor (Homo sapiens), sequence (P35869 whole entry, looked up): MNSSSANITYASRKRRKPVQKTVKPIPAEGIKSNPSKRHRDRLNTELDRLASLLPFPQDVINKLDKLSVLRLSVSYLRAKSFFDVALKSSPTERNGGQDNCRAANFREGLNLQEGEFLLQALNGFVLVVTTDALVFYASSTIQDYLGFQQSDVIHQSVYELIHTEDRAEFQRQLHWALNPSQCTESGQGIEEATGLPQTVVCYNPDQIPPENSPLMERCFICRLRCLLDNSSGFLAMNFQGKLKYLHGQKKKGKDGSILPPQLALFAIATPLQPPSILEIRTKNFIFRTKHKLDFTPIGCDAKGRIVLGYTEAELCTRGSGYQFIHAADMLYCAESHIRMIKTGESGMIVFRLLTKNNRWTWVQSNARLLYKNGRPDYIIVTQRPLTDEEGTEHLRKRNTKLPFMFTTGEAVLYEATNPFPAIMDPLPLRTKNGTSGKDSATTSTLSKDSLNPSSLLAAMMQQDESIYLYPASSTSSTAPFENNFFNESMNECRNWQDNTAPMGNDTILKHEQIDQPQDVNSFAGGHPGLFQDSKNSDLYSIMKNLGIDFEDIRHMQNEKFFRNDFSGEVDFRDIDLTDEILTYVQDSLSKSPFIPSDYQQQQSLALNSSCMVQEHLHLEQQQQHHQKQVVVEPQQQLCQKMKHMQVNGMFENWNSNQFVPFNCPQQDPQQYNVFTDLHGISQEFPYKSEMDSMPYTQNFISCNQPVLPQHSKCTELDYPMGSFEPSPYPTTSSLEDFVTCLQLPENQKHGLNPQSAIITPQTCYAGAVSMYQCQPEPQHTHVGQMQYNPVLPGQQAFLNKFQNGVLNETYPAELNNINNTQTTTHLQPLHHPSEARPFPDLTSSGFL
Summary of the method: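 Reporter assay in engineered HepG2 line HG2L7.5c1, whose plasmid carries twenty dioxin responsive elements upstream of firefly luciferase. Treatment lasted 24 h at 37C; ONE-Glo luminescence gauged induction.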

[9] = qHTS assay to identify small molecule that activate the aryl hydrocarbon receptor (AhR) signaling pathway - cell viability counter screen (AID 743086); also: nearly all actives have a fitted effect of over 45% in size; also: potency is read from the fitted curve at half-maximal effect
Summary of the method: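 HepG2-AhR-luc (HG2L7.5c1) cells, 4000/well, were preincubated 5 h at 37C, exposed to compound in qHTS format for 24 hr at 37C, then given CellTiter-Fluor for 30 min; viability was read as fluorescence in the reporter wells.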

[10] = biological target: Peroxisome proliferator-activated receptor gamma (Homo sapiens) (UniProt P37231); experiment: qHTS assay to identify small molecule agonists of the peroxisome proliferator-activated receptor gamma (PPARg) signaling pathway (AID 743094; active = well fitted activation curve with a large enough effect in the signal ratio in the repeat runs, not every such curve was filed as active; the % refers to the signal ratio)
Peroxisome proliferator-activated receptor gamma (Homo sapiens), sequence (P37231 whole entry, looked up): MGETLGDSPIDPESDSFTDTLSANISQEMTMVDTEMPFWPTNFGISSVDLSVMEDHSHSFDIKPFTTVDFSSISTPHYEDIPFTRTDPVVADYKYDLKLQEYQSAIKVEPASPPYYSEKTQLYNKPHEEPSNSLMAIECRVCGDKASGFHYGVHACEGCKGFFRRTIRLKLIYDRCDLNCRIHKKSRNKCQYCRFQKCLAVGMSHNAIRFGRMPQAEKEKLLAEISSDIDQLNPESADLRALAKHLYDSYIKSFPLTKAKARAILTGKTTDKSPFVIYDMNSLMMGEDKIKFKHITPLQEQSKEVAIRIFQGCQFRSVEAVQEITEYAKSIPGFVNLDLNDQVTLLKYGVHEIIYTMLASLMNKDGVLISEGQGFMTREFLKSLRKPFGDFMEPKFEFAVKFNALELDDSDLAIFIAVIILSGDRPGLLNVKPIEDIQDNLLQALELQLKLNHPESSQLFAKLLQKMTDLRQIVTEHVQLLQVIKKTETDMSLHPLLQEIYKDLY
Summary of the method: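 Agonist activity was taken from a beta-lactamase reporter (FRET substrate, 1 h at room temperature) in HEK293H cells carrying a PPARg UAS-bla construct. Compounds in DMSO were incubated 17 h at 37C after a 5 h cell pre-incubation.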

[11] = biological target: Nuclear receptor subfamily 1 group I member 2 (Rattus norvegicus) (UniProt Q9R1A7); experiment: Rat pregnane X receptor (rPXR) activation by small molecules, qHTS assay (AID 1346983); details: rPXR luciferase reporter cells, One-Glo luminescence, 24 h; max activation: stronger effect = higher value; also: nearly all actives have a fitted effect of over 20% in size
Nuclear receptor subfamily 1 group I member 2 (Rattus norvegicus), sequence (Q9R1A7 whole entry, looked up): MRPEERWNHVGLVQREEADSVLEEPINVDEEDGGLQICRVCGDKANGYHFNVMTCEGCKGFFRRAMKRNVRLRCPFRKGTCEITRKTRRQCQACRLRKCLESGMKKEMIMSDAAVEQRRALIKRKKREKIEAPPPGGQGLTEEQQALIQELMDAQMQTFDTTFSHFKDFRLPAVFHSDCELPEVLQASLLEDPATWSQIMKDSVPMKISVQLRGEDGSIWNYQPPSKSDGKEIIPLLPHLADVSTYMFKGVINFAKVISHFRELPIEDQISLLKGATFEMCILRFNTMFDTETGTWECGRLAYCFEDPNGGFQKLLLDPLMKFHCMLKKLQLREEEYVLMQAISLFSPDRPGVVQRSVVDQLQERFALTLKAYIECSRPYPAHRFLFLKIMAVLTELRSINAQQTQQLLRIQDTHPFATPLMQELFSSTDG
Summary of the method: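 Cell-based rPXR luciferase reporter assay, 2,000 cells per well, rested 5hr at 37 C before compound addition in DMSO, then 24 hr at 37 C. One-Glo reagent was added and luminescence read after 30 min at room temperature.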

[12] = biological target: Nuclear receptor subfamily 1 group I member 2 (Homo sapiens) (UniProt O75469); experiment: Human pregnane X receptor (PXR) activation by small molecules, qHTS assay (AID 1346985); also: nearly all actives have a fitted effect of over 40% in size; also: potency is read from the fitted curve at half-maximal effect
Summary of the method: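 DPX-2 cells (HepG2 co-transfected with a PXR response element and a CYP3A4-promoter luciferase construct) were seeded at 2,000 per well, rested 5 hr at 37C, then exposed to DMSO-dissolved compounds for 24 hr. Activation was read as luciferase luminescence.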

[13] = qHTS assay to identify small molecule antagonists of the estrogen receptor alpha (ER-alpha) signaling pathway - cell viability counter screen (AID 743074; calls by dose curve;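 also: HEK293 cells carrying ER-alpha-UAS-bla reporter stimulated with 17beta-estradiol; nearly all actives have a fitted effect of over 45% in size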; also: potency is read from the fitted curve at half-maximal effect)
[14] = biological target: Nuclear receptor subfamily 1 group I member 2 (Homo sapiens) (UniProt O75469); experiment: CYP3A4 induction through human pregnane X receptor (PXR) by small molecules, qHTS assay (AID 1346984); also: nearly all actives have a fitted effect of over 40% in size
Summary of the method: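 Read-out is luminescence after One-Glo addition, following a 3 hr, 37C incubation with Luciferin-IPA CYP3A4 substrate (3uM final). Before that, compounds were on DPX-2 cells (HepG2 co-transfected with PXR element plus CYP3A4-promoter luciferase) for 24 hr at 37C.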

[15] = biological target: Estrogen receptor (Homo sapiens) (UniProt P03372); experiment: qHTS assay to identify small molecule antagonists of the estrogen receptor alpha (ER-alpha) signaling pathway (AID 743069; active = well fitted curve in the direction sought with a large enough effect in the signal ratio in the repeat runs, not every such curve was filed as active; the % refers to the signal ratio)
Summary of the method: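 A 17beta-estradiol challenge was applied right after compound transfer to ER-alpha-UAS-bla HEK293 cells previously kept in charcoal-stripped serum. Plates stood 18 hr at 37C and 5% CO2; fluorescence was read following 2 hr FRET substrate loading at room temperature.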

[16] = biological target: Estrogen receptor (Homo sapiens) (UniProt P03372); experiment: qHTS assay to identify small molecule agonists of the estrogen receptor alpha (ER-alpha) signaling pathway using the BG1 cell line (AID 743079); details: BG1Luc4E2 cells, ERE-luciferase agonist, 22 h; activation: at 70.3 µM (top of the series); also: nearly all actives have a fitted effect of over 20% in size; also: potency is read from the fitted curve at half-maximal effect

SMILES	Potency [1]	Potency [2]	Potency [3]	Potency [4]	Potency [5]	Potency [6]	Potency (Aromatase (Homo sapiens))	Potency [7]	Potency [8]	Potency [9]	Potency [10]	max activation [11]	Potency [12]	Potency [13]	Potency [14]	Potency [15]	Potency [16]
O=C(O)c1c(Cl)c(Cl)c(Cl)c(Cl)c1-c1c2cc(I)c(=O)c(I)c-2oc2c(I)c(O)c(I)cc12	23.7 µM (active)	23.7 µM (active)	inactive	inactive	inactive	23.7 µM (active)	inactive	23.7 µM (active)	6.68 µM (active)	23.7 µM (active)	inactive	-7.42%	inactive	–	–	–	–
CCCCCCCCCCCCCCCCCCCCCC(=O)Nc1ccn([C@@H]2O[C@H](CO)[C@@H](O)[C@@H]2O)c(=O)n1	–	18.8 µM (active)	inactive	–	–	inactive	inactive	inactive	inactive	inactive	inactive	-4.2%	inactive	inactive	inactive	–	–
C=C[C@]1(C)C[C@@H](OC(=O)CSC(C)(C)CNC(=O)[C@H](N)C(C)C)[C@]2(C)[C@H](C)CC[C@]3(CCC(=O)[C@H]32)[C@@H](C)[C@@H]1O	2.66 µM (active)	13.3 µM (active)	inactive	inactive	–	5.96 µM (active)	21.1 µM (active)	2.98 µM (active)	inactive	3.76 µM (active)	–	–	8.91 µM (active)	inactive	inactive	inactive	–
CCCCCCCCCCCCCCCC(=O)O[C@@H]1CC(C)=C(/C=C/C(C)=C/C=C/C(C)=C/C=C/C=C(C)/C=C/C=C(C)/C=C/C2=C(C)C[C@@H](OC(=O)CCCCCCCCCCCCCCC)CC2(C)C)C(C)(C)C1	–	–	inactive	inactive	inactive	inactive	inactive	inactive	inactive	inactive	inactive	–	–	inactive	–	–	inactive
C[C@]12C=CC(=O)N[C@@H]1CC[C@@H]1[C@@H]2CC[C@]2(C)[C@@H](C(=O)Nc3cc(C(F)(F)F)ccc3C(F)(F)F)CC[C@@H]12	–	–	inactive	inactive	–	inactive	inactive	inactive	inactive	inactive	inactive	–	inactive	–	inactive	–	–
O=C(O[C@H]1CN2CCC1CC2)N1CCc2ccccc2[C@@H]1c1ccccc1	23.7 µM (active)	23.7 µM (active)	–	–	–	inactive	inactive	inactive	inactive	inactive	–	–	–	inactive	–	–	–
C[N+](C)(CCCCCC[N+](C)(C)C1c2ccccc2-c2ccccc21)C1c2ccccc2-c2ccccc21	inactive	inactive	inactive	inactive	inactive	inactive	inactive	inactive	inactive	inactive	inactive	–	–	–	–	inactive	inactive
C[C@]12CC[C@@H]3c4ccc(OS(=O)(=O)O)cc4CC[C@H]3[C@@H]1CCC2=O	inactive	inactive	inactive	–	–	inactive	–	–	–	–	–	–	–	inactive	–	–	–
COc1ccc(CNCC(O)COc2ccc3[nH]c(=O)ccc3c2)cc1OC (stereo not given)	inactive	inactive	inactive	–	–	inactive	inactive	inactive	inactive	inactive	inactive	–	–	inactive	–	–	–
C=C1CC2C3CCC4=CC(=O)C=C[C@]4(C)[C@@]3(F)[C@@H](O)C[C@]2(C)[C@@]1(O)C(=O)COC(C)=O (stereo not given in full)	inactive	inactive	inactive	inactive	–	–	inactive	inactive	inactive	inactive	inactive	–	–	inactive	–	–	–
CC(CN1c2ccccc2Sc2ccc(S(=O)(=O)N(C)C)cc21)N(C)C (stereo not given)	11.9 µM (active)	13.3 µM (active)	–	inactive	inactive	inactive	–	inactive	–	–	inactive	–	–	inactive	–	inactive	inactive
CCCCCCCC(=O)CC[C@@H]1[C@@H](C/C=C\CCCC(=O)OC(C)C)[C@@H](O)C[C@H]1O	21.1 µM (active)	16.8 µM (active)	–	inactive	inactive	inactive	–	inactive	–	inactive	inactive	–	–	26.8 µM (active)	–	–	inactive
CC[C@H](CC[C@@H](C)[C@H]1CC[C@H]2[C@@H]3CC=C4C[C@@H](O)CC[C@]4(C)[C@H]3CC[C@]12C)C(C)C	inactive	inactive	inactive	inactive	–	inactive	inactive	inactive	inactive	inactive	inactive	–	–	inactive	–	inactive	inactive
CC(=O)[C@@]1(O)CC[C@H]2[C@@H]3C=C(Cl)C4=CC(=O)CC[C@]4(C)[C@H]3CC[C@@]21C	inactive	29.8 µM (active)	inactive	inactive	–	–	inactive	inactive	inactive	inactive	–	–	–	inactive	–	–	29.8 µM (active)
O=c1[nH]cnc2[nH]cc(CN3CCCCC3)c12	inactive	inactive	inactive	inactive	inactive	inactive	–	inactive	inactive	inactive	inactive	–	–	–	–	inactive	inactive
